Inconclusive results are not listed. Calls of active or inactive are those of the source. Rule for the calls, unless noted: active = hit-call score of the fitted dose curve at least 0.9, where 1 is the maximum; inconclusive = response in the unintended direction; inactive = score below 0.9.
How the values were obtained:
[1] = target: human Norepinephrine Transporter (NET), SLC6A2 (gene 6530) (UniProt P23975); test: NVS_TR_hNET: NovaScreen (NVS) Transporter Assay for human Norepinephrine Transporter (NET) (AID 2283377);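 note: cell-free membrane protein extracted from CHO cells expressing human NET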;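 for AC50: displacement of radioligand from human NET seen as loss of scintillation signal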
human Norepinephrine Transporter (NET), SLC6A2 (gene 6530), sequence (P23975 whole entry, looked up): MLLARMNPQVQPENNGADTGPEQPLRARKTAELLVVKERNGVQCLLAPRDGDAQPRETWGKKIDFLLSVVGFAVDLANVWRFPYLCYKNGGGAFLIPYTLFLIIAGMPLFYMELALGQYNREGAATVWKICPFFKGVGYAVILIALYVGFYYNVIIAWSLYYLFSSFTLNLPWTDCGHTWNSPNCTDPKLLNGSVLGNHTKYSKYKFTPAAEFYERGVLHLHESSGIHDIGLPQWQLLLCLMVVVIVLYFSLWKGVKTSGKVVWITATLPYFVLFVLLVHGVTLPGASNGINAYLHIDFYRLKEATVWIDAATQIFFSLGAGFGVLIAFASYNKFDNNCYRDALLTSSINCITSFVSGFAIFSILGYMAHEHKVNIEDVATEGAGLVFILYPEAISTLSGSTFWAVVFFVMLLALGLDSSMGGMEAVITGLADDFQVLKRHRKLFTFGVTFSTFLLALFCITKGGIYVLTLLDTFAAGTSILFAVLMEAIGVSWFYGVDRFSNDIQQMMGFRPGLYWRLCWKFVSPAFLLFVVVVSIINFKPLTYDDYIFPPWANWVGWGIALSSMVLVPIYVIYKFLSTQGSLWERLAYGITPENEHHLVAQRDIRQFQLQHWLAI
Procedure, shortened: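 In this cell-free binding screen, chemicals at 25 uM (duplicate) compete with a radioligand for CHO-derived human NET over 1 hour, with filter-based radiodetection.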

[2] = target: mouse Estrogen Receptor alpha (Era), Esr1 (gene 13982) (UniProt P19785); test: NVS_NR_mERa: NovaScreen (NVS) Nuclear Receptor Binding Assay for mouse Estrogen Receptor alpha (Era) (AID 2283378);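 note: hit means loss of bound radioligand signal relative to DMSO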
mouse Estrogen Receptor alpha (Era), Esr1 (gene 13982), sequence (P19785 whole entry, looked up): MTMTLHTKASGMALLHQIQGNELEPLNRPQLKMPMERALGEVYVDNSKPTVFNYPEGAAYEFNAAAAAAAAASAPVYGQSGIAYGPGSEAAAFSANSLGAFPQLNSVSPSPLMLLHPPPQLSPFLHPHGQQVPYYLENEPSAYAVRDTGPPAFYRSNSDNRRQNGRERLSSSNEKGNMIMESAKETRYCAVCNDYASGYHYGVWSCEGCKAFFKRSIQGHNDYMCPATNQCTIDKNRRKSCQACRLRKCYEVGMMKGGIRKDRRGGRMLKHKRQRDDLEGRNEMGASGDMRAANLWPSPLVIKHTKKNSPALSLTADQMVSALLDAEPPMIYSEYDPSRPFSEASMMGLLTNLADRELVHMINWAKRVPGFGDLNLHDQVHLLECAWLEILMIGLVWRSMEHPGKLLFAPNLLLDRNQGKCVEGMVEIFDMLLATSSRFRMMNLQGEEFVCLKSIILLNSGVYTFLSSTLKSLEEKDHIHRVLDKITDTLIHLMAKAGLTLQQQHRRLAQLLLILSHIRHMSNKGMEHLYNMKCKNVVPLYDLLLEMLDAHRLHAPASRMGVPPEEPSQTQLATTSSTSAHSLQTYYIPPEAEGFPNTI
Procedure, shortened: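 Cell-free radioligand competitive displacement binding, read by filter-based scintillation counting 18 h after dosing. Primary screen run in duplicate at 25 uM, actives retested in concentration series; loss of signal versus DMSO.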

[3] = target: Estrogen receptor (Homo sapiens) (UniProt P03372); test: OT_ERa_GFPERaERE_0480: Odyssey Thera (OT) 8-hour HeLa Transcription Induction Assay for Estrogen Receptor (AID 2283381; active = hit-call score of the fitted dose curve at least 0.9, where 1 is the maximum; inactive = score below 0.9)
Estrogen receptor (Homo sapiens), sequence (P03372 whole entry, looked up): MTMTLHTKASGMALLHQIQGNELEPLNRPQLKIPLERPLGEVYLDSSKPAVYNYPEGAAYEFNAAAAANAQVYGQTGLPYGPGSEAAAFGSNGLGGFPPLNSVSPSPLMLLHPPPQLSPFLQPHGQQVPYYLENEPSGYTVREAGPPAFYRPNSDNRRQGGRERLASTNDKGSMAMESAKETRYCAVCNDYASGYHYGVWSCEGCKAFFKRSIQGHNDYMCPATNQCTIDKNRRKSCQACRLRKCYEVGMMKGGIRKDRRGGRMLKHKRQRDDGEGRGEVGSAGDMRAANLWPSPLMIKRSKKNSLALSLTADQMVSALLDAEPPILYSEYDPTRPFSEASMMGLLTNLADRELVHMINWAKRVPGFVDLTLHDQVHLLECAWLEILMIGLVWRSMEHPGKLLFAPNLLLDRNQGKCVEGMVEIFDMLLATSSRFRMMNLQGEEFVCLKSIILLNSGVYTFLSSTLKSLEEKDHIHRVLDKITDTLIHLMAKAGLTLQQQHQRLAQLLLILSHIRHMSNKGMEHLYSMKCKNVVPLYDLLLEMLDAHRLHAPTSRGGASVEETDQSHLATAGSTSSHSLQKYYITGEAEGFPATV
Procedure, shortened: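 Fluorescence microscopy with high-content image analysis measures ERE-driven GFP induction in HeLa cells at 8 h post-dose. Increases fitted against DMSO baseline.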

[4] = target: Estrogen receptor (Homo sapiens) (UniProt P03372); test: OT_ERa_GFPERaERE_0120: Odyssey Thera (OT) 2-hour HeLa Transcription Induction Assay for Estrogen Receptor (AID 2283382)
Procedure, shortened: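 Fluorescence-microscopy images of the GFP-ERα/ERE reporter, scored by high-content image algorithms, give the readout. HeLa exposure lasted 2 h, and only signal increase over DMSO was fitted.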

[5] = target: Bile acid receptor (Homo sapiens) (UniProt Q96RI1); test: OT_FXR_FXRSRC1_0480: Odyssey Thera (OT) 8-hour HEK293T Protein-Complementation Assay for Farnesoid X receptor/SRC-1 Co-activator (AID 2283383)
Bile acid receptor (Homo sapiens), sequence (Q96RI1 whole entry, looked up, the tested form may be a part): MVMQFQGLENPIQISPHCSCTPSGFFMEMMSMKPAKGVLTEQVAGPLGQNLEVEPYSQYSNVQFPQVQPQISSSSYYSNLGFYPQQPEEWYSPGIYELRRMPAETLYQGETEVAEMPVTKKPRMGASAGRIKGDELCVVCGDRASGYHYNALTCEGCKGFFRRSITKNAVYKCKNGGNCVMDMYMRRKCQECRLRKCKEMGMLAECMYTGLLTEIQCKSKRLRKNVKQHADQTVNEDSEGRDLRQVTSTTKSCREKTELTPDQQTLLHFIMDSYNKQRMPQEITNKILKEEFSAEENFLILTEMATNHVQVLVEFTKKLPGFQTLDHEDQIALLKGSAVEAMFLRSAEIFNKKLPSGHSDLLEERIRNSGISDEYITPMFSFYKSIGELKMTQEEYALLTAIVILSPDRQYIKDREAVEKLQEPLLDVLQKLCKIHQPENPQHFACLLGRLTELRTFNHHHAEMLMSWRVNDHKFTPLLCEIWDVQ
Procedure, shortened: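 Binding of FXR to coactivator SRC-1 was read as fluorescence from a reconstituted split reporter in HEK293T cells, 8 h after chemical addition. Only increases in signal versus DMSO were fit.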

[6] = target: Peroxisome proliferator-activated receptor gamma (Homo sapiens) (UniProt P37231); test: OT_PPARg_PPARgSRC1_0480: Odyssey Thera (OT) 8-hour Protein-Complementation Assay for Peroxisome Proliferator-activated Receptor Gamma / SRC-1 Co-activator (AID 2283387)
Peroxisome proliferator-activated receptor gamma (Homo sapiens), sequence (P37231 whole entry, looked up, the tested form may be a part): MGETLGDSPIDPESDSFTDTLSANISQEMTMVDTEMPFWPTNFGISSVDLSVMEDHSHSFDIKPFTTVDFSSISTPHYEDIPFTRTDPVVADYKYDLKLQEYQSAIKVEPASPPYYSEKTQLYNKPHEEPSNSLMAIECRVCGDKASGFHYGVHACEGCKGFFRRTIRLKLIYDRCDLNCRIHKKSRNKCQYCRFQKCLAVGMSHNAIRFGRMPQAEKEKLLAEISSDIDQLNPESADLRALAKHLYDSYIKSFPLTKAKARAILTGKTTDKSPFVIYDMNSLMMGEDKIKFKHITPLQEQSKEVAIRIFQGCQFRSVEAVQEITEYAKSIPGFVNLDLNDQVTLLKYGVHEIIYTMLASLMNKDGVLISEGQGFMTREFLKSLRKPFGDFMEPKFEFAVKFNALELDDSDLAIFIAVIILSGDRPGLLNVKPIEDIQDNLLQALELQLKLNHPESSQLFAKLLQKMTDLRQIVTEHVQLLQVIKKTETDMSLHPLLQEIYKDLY
Procedure, shortened: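 HEK293T transiently transfected with PPARg and SRC-1 fused to Venus YFP fragments, compounds 8 h at 37C. Fixed, Draq5-stained cells imaged; nuclear/cytoplasmic 488 nm fluorescence ratio over at least 350 cells per image; gain fitted versus DMSO.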

[7] = target: Peroxisome proliferator-activated receptor gamma (Homo sapiens) (UniProt P37231); test: OT_PPARg_PPARgSRC1_1440: Odyssey Thera (OT) 24-hour Protein-Complementation Assay for Peroxisome Proliferator-activated Receptor Gamma/ SRC-1 Co-activator (AID 2283388)
Procedure, shortened: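 HEK293T transiently transfected with PPARg/SRC-1 split-Venus YFP fusions 48 h before dosing, then treated 24 h at 37C. Fixed cells imaged; nuclear/cytoplasmic 488 nm fluorescence ratio, gain of signal versus DMSO.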

[8] = target: Agonist Androgen Response Element (ARE), AR (gene 367) (UniProt P10275); test: OT_AR_ARELUC_AG_1440: Odyssey Thera (OT) 24-hour CHO-K1 Luciferase Assay for Agonist Androgen Response Element (ARE) (AID 2283379)
Agonist Androgen Response Element (ARE), AR (gene 367), sequence (P10275 whole entry, looked up): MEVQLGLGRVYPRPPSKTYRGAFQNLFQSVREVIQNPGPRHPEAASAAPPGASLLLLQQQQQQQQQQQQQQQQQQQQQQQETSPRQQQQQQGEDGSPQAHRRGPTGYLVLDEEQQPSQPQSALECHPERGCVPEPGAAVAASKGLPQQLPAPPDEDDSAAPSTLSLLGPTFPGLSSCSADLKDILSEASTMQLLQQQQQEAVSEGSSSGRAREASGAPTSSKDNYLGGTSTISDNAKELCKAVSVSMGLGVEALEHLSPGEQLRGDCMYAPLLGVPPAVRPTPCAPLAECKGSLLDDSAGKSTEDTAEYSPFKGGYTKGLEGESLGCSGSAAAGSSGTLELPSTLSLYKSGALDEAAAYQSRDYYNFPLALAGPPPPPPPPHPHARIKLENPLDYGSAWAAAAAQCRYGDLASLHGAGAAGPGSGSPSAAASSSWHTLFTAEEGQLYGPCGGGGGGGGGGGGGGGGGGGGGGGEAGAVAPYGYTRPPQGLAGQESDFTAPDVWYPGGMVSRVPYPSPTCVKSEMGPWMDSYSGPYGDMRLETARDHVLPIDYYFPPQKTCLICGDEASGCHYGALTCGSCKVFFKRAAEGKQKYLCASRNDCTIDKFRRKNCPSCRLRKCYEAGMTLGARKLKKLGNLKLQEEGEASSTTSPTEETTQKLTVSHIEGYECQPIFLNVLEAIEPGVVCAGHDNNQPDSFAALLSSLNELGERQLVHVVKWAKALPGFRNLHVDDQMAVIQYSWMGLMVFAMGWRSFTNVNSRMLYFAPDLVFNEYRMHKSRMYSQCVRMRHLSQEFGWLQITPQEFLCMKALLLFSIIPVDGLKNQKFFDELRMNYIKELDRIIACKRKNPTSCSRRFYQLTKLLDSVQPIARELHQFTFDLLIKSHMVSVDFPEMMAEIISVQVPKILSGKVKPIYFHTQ
Procedure, shortened: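 Luminescence increase above DMSO, read after a 24 h compound treatment of CHO-K1 cells expressing an androgen response element luciferase reporter, gives the single primary endpoint; concentration-response fitting used the positive direction.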

[9] = target: Estrogen receptor beta (Homo sapiens) (UniProt Q92731); test: OT_ER_ERbERb_1440: Odyssey Thera (OT) 24-hour HEK293T Protein-Complementation Assay for Estrogen Receptor-beta/-beta Homodimer (AID 2283380);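 note: fluorescence gain from ER beta LBD homodimer complementation read by laser scanning cytometry; scored as signal increase over DMSO baseline for both agonists and antagonists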
Estrogen receptor beta (Homo sapiens), sequence (Q92731 whole entry, looked up, the tested form may be a part): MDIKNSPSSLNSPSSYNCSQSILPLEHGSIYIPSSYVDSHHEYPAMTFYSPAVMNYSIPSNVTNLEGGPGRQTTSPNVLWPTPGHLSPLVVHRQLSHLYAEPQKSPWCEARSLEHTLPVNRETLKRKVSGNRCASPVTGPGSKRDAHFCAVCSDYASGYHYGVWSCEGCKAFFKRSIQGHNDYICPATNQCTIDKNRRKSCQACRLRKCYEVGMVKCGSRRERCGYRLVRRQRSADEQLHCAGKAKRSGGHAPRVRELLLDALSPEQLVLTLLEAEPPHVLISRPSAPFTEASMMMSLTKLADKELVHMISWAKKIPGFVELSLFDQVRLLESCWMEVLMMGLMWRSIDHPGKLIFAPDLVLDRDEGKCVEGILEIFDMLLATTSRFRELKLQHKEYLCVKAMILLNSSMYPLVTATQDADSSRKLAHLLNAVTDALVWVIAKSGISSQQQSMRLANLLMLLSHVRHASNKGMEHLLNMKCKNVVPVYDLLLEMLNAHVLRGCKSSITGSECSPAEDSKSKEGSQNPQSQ
Procedure, shortened: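 HEK293T cells stably expressing human ER-beta LBD (aa 310-547) PCA homodimer pair, dosed 24 h; formaldehyde-fixed, Draq5-stained. Readout: increase in nuclear (agonist) or nuclear plus cytoplasmic (antagonist) fluorescence intensity versus DMSO, gain-of-signal fitting.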

[10] = target: Retinoic acid receptor RXR-alpha (Homo sapiens) (UniProt P19793); test: OT_NURR1_NURR1RXRa_0480: Odyssey Thera (OT) 8-hour HEK293T Protein Complementation Assay for Nurr1/retinoid X receptor (RXR) (AID 2283385)
Retinoic acid receptor RXR-alpha (Homo sapiens), sequence (P19793 whole entry, looked up, the tested form may be a part): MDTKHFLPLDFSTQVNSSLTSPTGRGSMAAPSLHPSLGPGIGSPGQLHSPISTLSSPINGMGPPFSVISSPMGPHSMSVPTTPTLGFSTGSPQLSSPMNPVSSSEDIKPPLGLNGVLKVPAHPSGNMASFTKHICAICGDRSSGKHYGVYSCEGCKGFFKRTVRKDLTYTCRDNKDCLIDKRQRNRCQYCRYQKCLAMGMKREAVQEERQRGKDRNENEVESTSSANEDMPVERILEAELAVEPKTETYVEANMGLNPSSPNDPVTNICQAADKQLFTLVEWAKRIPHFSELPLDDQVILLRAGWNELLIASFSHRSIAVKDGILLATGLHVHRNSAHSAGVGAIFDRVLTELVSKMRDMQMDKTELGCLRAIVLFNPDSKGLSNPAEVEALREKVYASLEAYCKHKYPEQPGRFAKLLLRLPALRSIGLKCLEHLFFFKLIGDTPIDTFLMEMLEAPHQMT
Procedure, shortened: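 Interaction of Nurr1 with RXRα read as reconstituted reporter fluorescence in a HEK293T fragment-complementation system, 8 h post-treatment; increase over DMSO baseline analysed.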

[11] = target: Retinoic acid receptor RXR-alpha (Homo sapiens) (UniProt P19793); test: OT_NURR1_NURR1RXRa_1440: Odyssey Thera (OT) 24-hour HEK293T Protein Complementation Assay for Nurr1/retinoid X receptor (RXR) (AID 2283386)
Procedure, shortened: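 Gain in fluorescence, fitted relative to DMSO, reflects Nurr1–RXRα association in HEK293T cells after 24 h dosing. Bait and prey are each linked to a reporter-protein fragment that reassembles on interaction.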

[12] = CEETOX_H295R_11DCORT: CeeTox H295R High-throughput Steroidogenesis Assay for 11-Deoxycortisol (11DCORT) (AID 2283432; active = hit-call score of the fitted dose curve at least 0.9, where 1 is the maximum; inactive = score below 0.9;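 note: 11-deoxycortisol secreted into the medium measured by LC-MS/MS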); details: actives raise or lower the signal
Procedure, shortened: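 H295R cells prestimulated 48 h with 10 uM forskolin, then exposed 48 h to chemical in 0.1% DMSO. 11-Deoxycortisol in medium quantified by HPLC-MS/MS after MTBE extraction; bidirectional fit versus DMSO. MTT viability read in same wells.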

[13] = CEETOX_H295R_OHPREG: CeeTox H295R High-throughput Steroidogenesis Assay for OH-Pregnenolone (OHPREG) (AID 2283434; active = hit-call score of the fitted dose curve at least 0.9, where 1 is the maximum; inactive = score below 0.9); details: actives raise or lower the signal
Procedure, shortened: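 Readout: HPLC-MS/MS of 17alpha-hydroxypregnenolone in medium after 48 h chemical exposure of H295R cells pretreated with forskolin. Values fitted bidirectionally relative to DMSO; chemicals reducing viability to 20–70% were retested after 10-fold dilution.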

[14] = CEETOX_H295R_OHPROG: CeeTox H295R High-throughput Steroidogenesis Assay for OH-Progesterone (OHPROG) (AID 2283435; active = hit-call score of the fitted dose curve at least 0.9, where 1 is the maximum; inactive = score below 0.9;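 for AC50: 17alpha-hydroxyprogesterone secreted into medium measured by HPLC-MS/MS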); details: actives raise or lower the signal
Procedure, shortened: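 Medium steroid levels read by LC-MS/MS after 48 h chemical treatment (0.1% DMSO) of human adrenal H295R cells that had been forskolin-primed (10 uM, 48 h). Gain or loss fitted against DMSO; MTT cytotoxicity checked per well.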

[15] = CEETOX_H295R_CORTIC: CeeTox H295R High-throughput Steroidogenesis Assay for Corticosterone (CORTIC) (AID 2283437; active = hit-call score of the fitted dose curve at least 0.9, where 1 is the maximum; inactive = score below 0.9;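 note: corticosterone secreted into medium quantified by mass spectrometry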); details: actives raise or lower the signal
Procedure, shortened: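 Steps: seed H295R, adhere overnight; 10 uM forskolin 48 h; replace with chemical (0.1% DMSO) 48 h; extract medium with MTBE; quantify corticosterone by HPLC-MS/MS; score bidirectionally vs DMSO.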

[16] = CEETOX_H295R_CORTISOL: CeeTox H295R High-throughput Steroidogenesis Assay for Cortisol (AID 2283438; active = hit-call score of the fitted dose curve at least 0.9, where 1 is the maximum; inactive = score below 0.9;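 note: cortisol secreted into medium quantified by LC-MS/MS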); details: actives raise or lower the signal
Procedure, shortened: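 Cortisol measured by HPLC-MS/MS after MTBE extraction of medium from H295R cells exposed 48 h to chemical (0.1% DMSO), following 48 h prestimulation with 10 uM forskolin. Viability assessed by MTT in the same wells.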

[17] = CEETOX_H295R_DOC: CeeTox H295R High-throughput Steroidogenesis Assay for DOC (AID 2283439; active = hit-call score of the fitted dose curve at least 0.9, where 1 is the maximum; inactive = score below 0.9); details: actives raise or lower the signal
Procedure, shortened: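 11-Deoxycorticosterone quantified in medium by MTBE extraction and HPLC-MS/MS after 48 h chemical exposure (0.1% DMSO) of forskolin-primed (10 uM, 48 h) H295R cells. Same-well MTT viability; data fitted bidirectionally against DMSO.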

[18] = target: Bile acid receptor (Homo sapiens) (UniProt Q96RI1); test: OT_FXR_FXRSRC1_1440: Odyssey Thera (OT) 24-hour HEK293T Protein-Complementation Assay for Farnesoid X receptor/SRC-1 Co-activator (AID 2283384)
Procedure, shortened: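 Protein-fragment complementation: FXR and SRC-1 fused to reporter fragments that reassemble on interaction, read by fluorescence intensity. Human HEK293T cells measured 24 h post-dose; positive-direction fit versus DMSO.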

[19] = target: rat Serotonin Transporter (SERT), Slc6a4 (gene 25553) (UniProt P31652); test: NVS_TR_rSERT: NovaScreen (NVS) Transporter Assay for rat Serotonin Transporter (SERT) (AID 2283375)
Procedure, shortened: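 Rat forebrain membranes; radioligand displacement at SERT read by filter-based scintillation counting, 1 h after dosing. Screened in duplicate at 25 uM, actives then run in concentration series; loss of signal versus DMSO baseline.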

Measured: AC50

c1ccc2c(c1)[nH]c1ccccc12
active: [1] 0.94 µM

C=C[Si](OCCOC)(OCCOC)OCCOC
inactive: [3] | [4] | [5] | [6] | [7]
active: [2] 10.5 µM

[Cl][Eu]([Cl])[Cl]
active: [1] 45.2 µM

Oc1ccc(-c2ccccc2)c(Cl)c1
inactive: [2] | [8] | [4] | [10] | [6] | [7]
active: [9] 18.1 µM | [3] 91 µM | [11] 69.5 µM

CC(C)(c1ccccc1)c1ccc(Nc2ccc(C(C)(C)c3ccccc3)cc2)cc1
active: [12] 2.72 µM | [13] 1.54 µM | [14] 0.359 µM | [16] 9.95 µM | [17] 0.82 µM
inactive: [2] | [3] | [4] | [10] | [6] | [7] | [15]

CC(CCC(=O)O)(c1ccc(O)cc1)c1ccc(O)cc1
inactive: [5] | [18] | [10] | [11] | [6] | [7]
active: [2] 6.23 µM | [9] 52.3 µM | [3] 47.1 µM | [4] 35.7 µM

Oc1ccc(/C=C/c2cc(O)cc(O)c2)cc1
active: [1] 3.12 µM
inactive: [19]

CC(C)(C)NC(=O)[C@H]1CC[C@H]2[C@@H]3CC[C@H]4NC(=O)C=C[C@]4(C)[C@H]3CC[C@]12C
inactive: [2] | [3] | [5] | [6] | [7] | [14] | [15]
active: [18] 3.77 µM | [12] 34.4 µM | [16] 36.3 µM | [17] 13.5 µM

N#Cc1ccc(C(c2ccc(C#N)cc2)n2cncn2)cc1
inactive: [8] | [9] | [3] | [4] | [5] | [18] | [10] | [11] | [6] | [7]

N#Cc1ccc(C2CCCc3cncn32)cc1 (stereo not given)
inactive: [2] | [11] | [6] | [7]
active: [3] 18.2 µM | [4] 15.8 µM

CCC[Si](OC)(OC)OC
inactive: [8] | [9] | [3] | [4] | [5] | [18] | [10] | [11]

CCCCC/C=C\C/C=C\CCCCCCCC(=O)O
active: [2] 35.8 µM | [6] 12.7 µM
inactive: [3] | [4] | [5] | [18] | [10] | [7]

O=C(OCc1ccccc1)c1ccc(O)cc1
active: [2] 1.08 µM | [9] 5.67 µM | [5] 50 µM | [18] 50 µM | [11] 69.9 µM | [12] 36.8 µM | [13] 30.5 µM | [14] 13.5 µM | [16] 36.9 µM | [17] 42.7 µM
inactive: [3] | [4] | [10] | [6] | [7] | [15]

COc1ccc(-c2coc3cc(O)cc(O)c3c2=O)cc1
inactive: [2] | [6] | [15]
active: [9] 2.61 µM | [3] 8.5 µM | [4] 12.4 µM | [12] 6.15 µM | [13] 7.39 µM | [14] 7.4 µM | [16] 3.65 µM | [17] 5 µM

Cc1cc(C)n(CO)n1
inactive: [1] | [3] | [4] | [5] | [18] | [6] | [7]

CO[Si](C)(C)OC
inactive: [2] | [9] | [3] | [4] | [10] | [6] | [7]

c1ccc(-c2nc3ccccc3[nH]2)cc1
active: [1] 12 µM

c1ccc(Nc2cccc3ccccc23)cc1
inactive: [2] | [3] | [4] | [6] | [7]
active: [9] 37.3 µM | [10] 77.5 µM | [11] 82 µM

O=c1c(O)c(-c2ccc(O)cc2O)oc2cc(O)cc(O)c12
inactive: [2] | [3] | [4] | [10] | [11] | [6] | [7]

CC(C=O)c1ccccc1 (stereo not given)
inactive: [1]

CC(=O)OC1CCCCC1C(C)(C)C (stereo not given)
inactive: [8] | [9] | [3] | [4] | [10] | [11] | [6] | [7]

C=C1C[C@H]2[C@@H]3C=C(C)C4=CC(=O)CC[C@]4(C)[C@H]3CC[C@]2(C)[C@@]1(OC(C)=O)C(C)=O
inactive: [9] | [3] | [4] | [6] | [7]
active: [2] 29.2 µM | [8] 0.0079 µM | [10] 27.5 µM | [11] 49.5 µM

CC(C)=CCCC(C)=CC#N
inactive: [2] | [3] | [4] | [5] | [10] | [6] | [7]

CCCCCCCCCCCCCC(=O)OC(C)C
active: [8] 3.48 µM
inactive: [9] | [3] | [4] | [5] | [10] | [11] | [6] | [7]

CCCCCCCCCCCCCCCCCCOS(=O)(=O)O
active: [9] 12.6 µM
inactive: [2] | [3] | [4] | [5] | [18] | [11] | [6] | [7]

COC(OC)(C(=O)c1ccccc1)c1ccccc1
active: [2] 6.88 µM
